Consider seven compounds from PubChem BioAssay (NCATS).

Unmarked numbers belong to inactive results. Records with an inconclusive call do not appear. The source made the active and inactive calls. Unless noted, the call rests on the fitted dose curve; in most records, active means well fitted curve in the direction sought with a large enough effect; inconclusive means small, poorly fitted or top-dose-only effect, or another doubt; inactive means no such curve, though single readings can be large; an effect the other way counts as inactive or inconclusive.

Experiment [1] deals with Lysosomal acid glucosylceramidase (Homo sapiens) (UniProt P04062). The experiment is described as follows: Glucocerebrosidase-p2 (AID 348; in the data active means potency below about 10 µM; further: potency means the concentration at half of the fitted maximal effect). Conditions: purified GBA, blue fluorogenic substrate, 40 min. A digest of the protocol: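 Compounds titrated from 0.6 nM upwards against 0.2 nM enzyme in pH 5.9 citric acid/KH2PO4, taurocholate, tween-20; blue fluorogenic substrate 80 uM, 40 min room temperature, stopped and read Ex 365/Em 440 for AC50.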

Experiment [2] is described as follows: AP1 Signaling Pathway (AID 357; active means well fitted curve in either direction with a large enough effect, not every such curve was filed as active;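 further: ME-180 reporter cells stimulated with EGF at its EC50 level; on the % scale 0 is the no-effect control and ±100 the full control effect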). Conditions: ME-180 AP-1-bla reporter, EGF-induced, beta-lactamase ratio, 5 h; at 7.69 µM (top of the series) unless noted. A digest of the protocol:
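A ratiometric CCF4 readout (405 nm excitation; 460 and 530 nm emission) quantified AP-1-driven beta-lactamase in ME-180 cells after 5 h with compound and EC50 EGF; AC50 values were derived for activators and inhibitors.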

Experiment [3] concerns the target Cytochrome P450 1A2 (Homo sapiens) (UniProt P05177). The experiment is described as follows: p450-cyp1a2 (AID 410; calls by dose curve; further: potency means the concentration at half of the fitted maximal effect). Conditions: recombinant CYP1A2, luciferin-ME demethylation, luminescence; series mostly up to 57 µM. A digest of the protocol:
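Luminescent readout of luciferin formed from Luciferin-ME by human CYP1A2; data normalized against complete inhibition by 57 uM furafylline. Enzyme 20nM, substrate 100uM at Km, 100mM KPO4 buffer, 60 min reaction at room temperature.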

Experiment [4] is described as follows: NFAT Signaling Pathway (AID 444; active means well fitted curve in either direction with a large enough effect, not every such curve was filed as active;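 further: carbachol stimulus at about its EC50 of 1 µM final; on the % scale 0 is the no-effect control and ±100 the full control effect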). Conditions: Jurkat NFAT-bla M1, carbachol, beta-lactamase ratio, 5 h; at 7.69 µM (top of the series) unless noted. A digest of the protocol: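 Read-out: CCF4 FRET ratio (460 nm/530 nm) after 1 h RT dye loading, used for %activity and AC50 from titration series. Cells: Jurkat NFAT-β-lactamase/M1 line, treated with compound plus 1 uM carbachol for 5 h, 37 °C.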

Experiment [5] can be described thus: Stat Signaling Pathway (AID 446; active means well fitted curve in either direction with a large enough effect, not every such curve was filed as active;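 further: ME-180 cervical cancer cells given 40 pM IL-6 alongside compound; SIE-controlled beta-lactamase reporter measured as 460/530 nm FRET emission ratio; on the % scale 0 is the no-effect control and ±100 the full control effect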). Conditions: ME-180 SIE beta-lactamase reporter, IL-6 stimulated, 5 h; at 7.69 µM (top of the series) unless noted. A digest of the protocol: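 IL-6/STAT signaling read in ME-180 cells via an SIE beta-lactamase reporter. Stimulus was 40 pM IL-6 (its AC50) for 5 hrs, so both activation and inhibition register.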
The target of experiment [6] is Glucocorticoid receptor (Homo sapiens) (UniProt P04150). The experiment is described as follows: GR-GFP Redistribution (AID 450;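 active means compounds whose dose series gives a full or clear partial fitted curve of increased nuclear translocation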; further: potency means the concentration at half of the fitted maximal effect). Conditions: U2OS GR-GFP nuclear translocation, laser cytometry, 2 h.
Experiment [7] shares this target. The experiment is described as follows: GR-EFC Redistribution (AID 451; calls by dose curve; further: potency means the concentration at half of the fitted maximal effect). Conditions: CHO-K1 GR-EFC translocation, beta-gal luminescence, 2 h. A digest of the protocol: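 Translocation of GR-ED fusion to nuclear EA restores b-gal, read by luminescence after 1 h room-temperature detection. Engineered CHO-K1 biosensor cells, 1,000/well, exposed 2 h at 37 C to titrations up to 46 uM final.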

Experiment [8] concerns the target Mitogen-activated protein kinase 10 (Mus musculus) (UniProt Q61831). Put plainly: JNK3 AlphaScreen Assay (AID 530; active means well fitted curve in either direction with a large enough effect, not every such curve was filed as active;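 further: kinase came from lysate of stimulated human HepG2 cells; signal reports phosphorylation of biotinylated GST-cJun 1-79 at Ser73 with 10 µM ATP; on the % scale 0 is the no-effect control and ±100 the full control effect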). Conditions: JNK3 lysate, c-Jun phosphorylation; series mostly up to 57.1 µM. A digest of the protocol: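 Compound titrations were preincubated 15 minutes at room temperature with substrate, antibody and pre-activated JNK3-containing HepG2 lysate. Reactions were started with 10 uM ATP and stopped with EDTA-containing bead buffer for AlphaScreen detection.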

In experiment [9] the target is 3',5'-cyclic-AMP phosphodiesterase 4B (Homo sapiens) (UniProt Q07343). Put plainly: qHTS Assay for Inhibitors of PDE-IV (AID 607; active means well fitted activation curve with a large enough effect in the main read-out, with a control signal flat, not every such curve was filed as active; further: % of control where 0% means no effect). Conditions: HEK293 ACTOne CNG channel cells, membrane potential fluorescence; series mostly up to 22.9 µM. A digest of the protocol:
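Live HEK293 cells with a modified cyclic nucleotide-gated (CNG) channel report intracellular cAMP via membrane-potential dye fluorescence (ex 535/em 590 nm). Endogenous PDE-IV was targeted. Compounds were tested at up to 22.9 uM final; RO 20-1724 100 uM served as control.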

The target in experiment [10] is Cytochrome P450 3A4 (Homo sapiens) (UniProt P08684). The experiment is described as follows: qHTS Assay for Inhibitors and Substrates of Cytochrome P450 3A4 (AID 884). Further: potency means the concentration at half of the fitted maximal effect; nearly all actives have a fitted effect of over 50% in size. Conditions: recombinant CYP3A4, Luciferin-PPXE luminescence; series mostly up to 57.1 µM. A digest of the protocol: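 20 nM human CYP3A4 with 25 uM Luciferin-PPXE (at KM) in 200 mM KPO4, preincubated 10 min with compound; NADPH regeneration started a 60 min RT reaction. Luciferin detected by luminescence, normalized to 57 uM ketoconazole as full inhibition.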

For experiment [11] the target is unchanged. Put plainly: qHTS Assay for Activators of Cytochrome P450 3A4 (AID 885). Further: nearly all actives have a fitted effect of over 65% in size. Conditions: recombinant CYP3A4, Luciferin-PPXE luminescence, 60 min; series mostly up to 57.1 µM. A digest of the protocol:
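Quantitative HTS format: compounds preincubated with 20nM human CYP3A4 and Luciferin-PPXE substrate at KM, reaction started by NADPH regeneration, stopped after 60 min, luciferase luminescence read 20 min later.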

The target in experiment [12] is Dual specificity protein kinase CLK4 (Homo sapiens) (UniProt Q9HAZ1). Put plainly: qHTS Assay for Inhibitors of CDC-like Kinase 4 (Kinase-Glo Assay) (AID 1770). Further: nearly all actives have a fitted effect of over 65% in size. Further: potency means the concentration at half of the fitted maximal effect. Conditions: recombinant Clk4, Kinase-Glo ATP depletion luminescence; series mostly up to 66.7 µM. A digest of the protocol:
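Readout: Kinase-Glo luminescence from ATP left after a 4.5 h room-temperature reaction of 25 nM Clk4 with 100 uM RS peptide and 1 uM ATP (final). Buffer: 25 mM Tris pH 7.5, 10 mM MgCl2.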

The target is the same in experiment [13]. Put plainly: qHTS Assay for Inhibitors of CDC-like Kinase 4 (ADP-Glo Assay) (AID 1771). Further: nearly all actives have a fitted effect of over 70% in size. Further: potency means the concentration at half of the fitted maximal effect. Conditions: recombinant CLK4, ADP-Glo luminescence; series mostly up to 80 µM. A digest of the protocol:
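Luminescence from ADP-Glo reports ADP produced by 25 nM Clk4 acting on 100 uM RS repeat peptide with 1 uM ATP over 1 hr at room temperature; residual ATP is depleted before ADP is converted to ATP for detection.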

Experiment [14] has as its target Ubiquitin carboxyl-terminal hydrolase 1 (Homo sapiens) (UniProt O94782). Put plainly: Inhibitors of USP1/UAF1: Pilot qHTS (AID 504865).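 Further: rhodamine fluorescence freed from ubiquitin-rhodamine substrate followed over time; top concentration of the series differs between compounds; on the % scale 0 is the no-effect control and ±100 the full control effect; nearly all actives have a fitted effect of over 35% in size.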 Conditions: purified USP1/UAF1, Ub-rhodamine cleavage fluorescence; series mostly up to 54.9 µM. A digest of the protocol: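 1nM USP1/UAF1 + cpd, 15 min RT; start w/ Ub-Rho 150nM final; kinetic FL 480/540 nm, 6 reads q60 s. Buffer 50mM HEPES pH 7.8, 0.5mM EDTA, 1mM TCEP, 0.01% Tween-20, 0.1 mg/ml BSA.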

The nature of experiment [15]: Primary qHTS for small molecule stabilizers of the endoplasmic reticulum resident proteome: Secreted ER Calcium Modulated Protein (SERCaMP) assay (AID 1508630). Further: on the % scale 0 is the no-effect control and ±100 the full control effect. Conditions: SH-SY5Y GLuc-SERCaMP (Gaussia luciferase released on ER calcium loss) secretion, thapsigargin, luminescence; series mostly up to 38.4 µM. A digest of the protocol: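 GLuc-SERCaMP-expressing SH-SY5Y cells, pretreated 16 h with compound, are challenged with thapsigargin to empty ER calcium stores; after 4 h, coelenterazine is added directly to the medium and luminescence is imaged.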

Experiment [16] is described as follows: qHTS Assay for Identification of Small Molecule Agonists for Hypoxia Response Element Signaling Pathway (AID 914; active means well fitted activation curve with a large enough effect in the signal ratio, with a control signal flat, not every such curve was filed as active; the % refers to the signal ratio; further: potency means the concentration at half of the fitted maximal effect). Conditions: ME-180 (cervical carcinoma) HRE-bla reporter, beta-lactamase ratio, CoCl2, 17 h; activation: active compounds read high. A digest of the protocol: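 Positive modulation of EC50 CoCl2-induced hypoxia response element signaling is measured in ME-180 cells with a beta-lactamase reporter. Compounds are titrated, incubation runs 17 hours, and %Activity derives from the blue/green ratio.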

The target of experiment [17] is Dual specificity protein kinase CLK4 (Homo sapiens) (UniProt Q9HAZ1). The experiment is described as follows: qHTS Assay for Inhibitors of CDC-like Kinase 4 (ADP-FP Assay) (AID 1795). Further: nearly all actives have a fitted effect of over 60% in size. Further: potency means the concentration at half of the fitted maximal effect. Conditions: Transcreener ADP fluorescence polarization; series mostly up to 50 µM. A digest of the protocol: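 FP readout: Orange Transcreener ADP2 tracer (4 nM) plus ADP antibody, read after 30 min at room temperature. Kinase step: 6.25 nM Clk4, 100 uM RS peptide, 1 uM ATP, pH 7.5, 1 h.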

Experiment [18] has as its target Cytochrome P450 2C19 (Homo sapiens) (UniProt P33261). Put plainly: qHTS Assay for Inhibitors and Substrates of Cytochrome P450 2C19 (AID 899). Further: potency means the concentration at half of the fitted maximal effect; nearly all actives have a fitted effect of over 60% in size. Conditions: recombinant CYP2C19, luciferin-H EGE luminescence; series mostly up to 57.1 µM. A digest of the protocol:
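Luminescence readout of luciferin formed from 10uM Luciferin-H EGE (KM level) by 5 nM CYP2C19 in 50mM KPO4. 60 min NADPH-driven reaction at 37C after 10 min compound preincubation; data scaled to 57uM ketoconazole inhibition.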

Sequence of 3',5'-cyclic-AMP phosphodiesterase 4B (Homo sapiens) (Q07343 whole entry, looked up): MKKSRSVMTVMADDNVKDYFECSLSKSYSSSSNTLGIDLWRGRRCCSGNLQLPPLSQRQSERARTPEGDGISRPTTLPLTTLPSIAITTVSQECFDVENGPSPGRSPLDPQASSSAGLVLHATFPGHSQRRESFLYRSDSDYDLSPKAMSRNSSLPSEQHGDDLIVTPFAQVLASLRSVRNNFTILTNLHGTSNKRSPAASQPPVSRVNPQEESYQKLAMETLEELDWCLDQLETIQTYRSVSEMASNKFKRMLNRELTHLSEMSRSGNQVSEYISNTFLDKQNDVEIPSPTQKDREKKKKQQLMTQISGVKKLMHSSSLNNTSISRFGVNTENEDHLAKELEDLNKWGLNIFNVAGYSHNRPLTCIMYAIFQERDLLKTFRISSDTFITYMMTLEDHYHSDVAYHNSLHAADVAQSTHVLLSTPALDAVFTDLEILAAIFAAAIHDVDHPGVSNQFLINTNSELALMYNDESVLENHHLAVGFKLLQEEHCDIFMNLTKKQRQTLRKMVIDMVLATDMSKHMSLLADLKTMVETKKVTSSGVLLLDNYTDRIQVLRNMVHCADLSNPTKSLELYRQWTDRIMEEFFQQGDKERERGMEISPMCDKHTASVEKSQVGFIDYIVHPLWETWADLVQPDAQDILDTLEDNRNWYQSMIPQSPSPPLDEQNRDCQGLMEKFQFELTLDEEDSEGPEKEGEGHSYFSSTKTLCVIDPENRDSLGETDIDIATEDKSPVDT
Sequence of Cytochrome P450 1A2 (Homo sapiens) (P05177 whole entry, looked up): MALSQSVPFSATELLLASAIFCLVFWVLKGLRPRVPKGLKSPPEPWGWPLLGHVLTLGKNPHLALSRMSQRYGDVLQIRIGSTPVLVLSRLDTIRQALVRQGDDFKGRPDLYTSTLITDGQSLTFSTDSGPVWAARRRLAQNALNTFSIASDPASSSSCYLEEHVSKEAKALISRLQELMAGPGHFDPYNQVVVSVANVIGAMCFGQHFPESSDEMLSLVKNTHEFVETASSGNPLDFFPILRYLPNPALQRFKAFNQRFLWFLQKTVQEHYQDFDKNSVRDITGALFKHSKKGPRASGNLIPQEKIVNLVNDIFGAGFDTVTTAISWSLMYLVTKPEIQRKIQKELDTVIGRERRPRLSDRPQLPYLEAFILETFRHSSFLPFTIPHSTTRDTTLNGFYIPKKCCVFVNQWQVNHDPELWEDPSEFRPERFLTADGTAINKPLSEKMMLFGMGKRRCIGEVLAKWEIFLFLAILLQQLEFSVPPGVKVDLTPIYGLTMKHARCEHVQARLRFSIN
Sequence of Cytochrome P450 3A4 (Homo sapiens) (P08684 whole entry, looked up): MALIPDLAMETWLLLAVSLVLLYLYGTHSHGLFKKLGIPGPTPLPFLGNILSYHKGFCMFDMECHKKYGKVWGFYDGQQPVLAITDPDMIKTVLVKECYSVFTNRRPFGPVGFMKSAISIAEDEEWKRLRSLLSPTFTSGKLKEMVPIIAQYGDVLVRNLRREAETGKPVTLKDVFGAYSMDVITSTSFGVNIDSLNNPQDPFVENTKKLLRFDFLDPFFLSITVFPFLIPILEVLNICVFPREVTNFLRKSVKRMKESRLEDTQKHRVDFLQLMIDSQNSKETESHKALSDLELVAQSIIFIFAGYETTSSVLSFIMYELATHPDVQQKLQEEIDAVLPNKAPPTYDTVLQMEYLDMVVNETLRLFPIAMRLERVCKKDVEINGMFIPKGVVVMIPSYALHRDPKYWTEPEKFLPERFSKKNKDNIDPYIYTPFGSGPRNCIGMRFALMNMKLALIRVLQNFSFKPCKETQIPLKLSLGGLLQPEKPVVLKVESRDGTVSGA
Sequence of Glucocorticoid receptor (Homo sapiens) (P04150 whole entry, looked up, the tested form may be a part): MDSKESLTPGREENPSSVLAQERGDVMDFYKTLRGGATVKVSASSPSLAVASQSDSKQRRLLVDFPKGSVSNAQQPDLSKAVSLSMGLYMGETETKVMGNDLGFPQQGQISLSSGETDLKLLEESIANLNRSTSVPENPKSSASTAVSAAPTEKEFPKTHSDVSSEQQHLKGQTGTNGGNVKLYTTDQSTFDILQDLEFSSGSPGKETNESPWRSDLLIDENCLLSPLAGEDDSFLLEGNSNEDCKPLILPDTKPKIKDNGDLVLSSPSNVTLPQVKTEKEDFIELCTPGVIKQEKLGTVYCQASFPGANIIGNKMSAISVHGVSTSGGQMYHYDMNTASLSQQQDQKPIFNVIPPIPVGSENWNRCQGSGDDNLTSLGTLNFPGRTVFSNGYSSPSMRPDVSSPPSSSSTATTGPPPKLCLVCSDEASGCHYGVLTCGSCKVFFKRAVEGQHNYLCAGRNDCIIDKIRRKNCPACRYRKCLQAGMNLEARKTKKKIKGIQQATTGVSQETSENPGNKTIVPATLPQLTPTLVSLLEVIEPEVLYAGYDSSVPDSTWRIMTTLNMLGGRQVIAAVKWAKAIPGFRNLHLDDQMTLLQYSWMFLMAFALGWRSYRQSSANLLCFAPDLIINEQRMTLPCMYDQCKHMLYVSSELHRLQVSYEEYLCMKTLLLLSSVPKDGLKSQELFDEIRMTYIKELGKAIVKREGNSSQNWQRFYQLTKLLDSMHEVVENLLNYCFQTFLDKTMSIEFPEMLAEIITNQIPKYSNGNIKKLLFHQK
Sequence of Ubiquitin carboxyl-terminal hydrolase 1 (Homo sapiens) (O94782 whole entry, looked up): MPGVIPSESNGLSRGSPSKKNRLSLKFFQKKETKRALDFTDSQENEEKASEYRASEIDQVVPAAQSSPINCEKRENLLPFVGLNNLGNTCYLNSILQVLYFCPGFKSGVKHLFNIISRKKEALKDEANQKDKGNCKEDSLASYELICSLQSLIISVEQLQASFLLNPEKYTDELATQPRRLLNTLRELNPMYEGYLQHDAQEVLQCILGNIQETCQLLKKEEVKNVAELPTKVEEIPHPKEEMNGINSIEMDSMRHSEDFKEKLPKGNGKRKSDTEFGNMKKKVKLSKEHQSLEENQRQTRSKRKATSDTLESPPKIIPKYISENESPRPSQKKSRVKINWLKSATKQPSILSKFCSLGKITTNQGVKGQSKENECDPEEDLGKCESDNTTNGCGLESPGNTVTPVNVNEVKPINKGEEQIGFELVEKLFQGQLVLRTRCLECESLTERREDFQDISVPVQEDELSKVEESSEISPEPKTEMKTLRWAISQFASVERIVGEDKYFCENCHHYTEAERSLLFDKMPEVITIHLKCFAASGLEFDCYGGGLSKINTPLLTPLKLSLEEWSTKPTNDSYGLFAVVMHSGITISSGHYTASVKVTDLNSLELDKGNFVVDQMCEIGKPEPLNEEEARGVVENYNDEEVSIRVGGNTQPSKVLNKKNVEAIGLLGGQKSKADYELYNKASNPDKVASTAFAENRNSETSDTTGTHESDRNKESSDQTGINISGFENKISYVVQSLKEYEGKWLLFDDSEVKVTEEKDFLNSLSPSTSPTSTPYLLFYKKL
Sequence of Lysosomal acid glucosylceramidase (Homo sapiens) (P04062 whole entry, looked up): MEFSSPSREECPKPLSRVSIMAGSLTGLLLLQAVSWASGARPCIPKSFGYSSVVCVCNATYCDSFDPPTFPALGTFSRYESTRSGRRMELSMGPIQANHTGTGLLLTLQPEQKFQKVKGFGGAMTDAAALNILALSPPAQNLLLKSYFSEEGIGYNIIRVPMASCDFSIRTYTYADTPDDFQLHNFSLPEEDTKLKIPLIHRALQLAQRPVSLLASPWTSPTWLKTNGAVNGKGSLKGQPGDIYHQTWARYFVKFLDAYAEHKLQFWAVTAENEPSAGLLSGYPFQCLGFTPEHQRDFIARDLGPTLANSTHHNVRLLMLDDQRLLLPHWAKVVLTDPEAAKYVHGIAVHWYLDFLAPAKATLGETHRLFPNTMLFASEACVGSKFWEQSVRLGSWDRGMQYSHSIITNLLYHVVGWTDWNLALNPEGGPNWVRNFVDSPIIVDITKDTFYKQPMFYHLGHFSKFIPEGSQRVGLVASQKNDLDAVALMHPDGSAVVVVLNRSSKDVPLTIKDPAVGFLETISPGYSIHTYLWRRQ
Sequence of Dual specificity protein kinase CLK4 (Homo sapiens) (Q9HAZ1 whole entry, looked up): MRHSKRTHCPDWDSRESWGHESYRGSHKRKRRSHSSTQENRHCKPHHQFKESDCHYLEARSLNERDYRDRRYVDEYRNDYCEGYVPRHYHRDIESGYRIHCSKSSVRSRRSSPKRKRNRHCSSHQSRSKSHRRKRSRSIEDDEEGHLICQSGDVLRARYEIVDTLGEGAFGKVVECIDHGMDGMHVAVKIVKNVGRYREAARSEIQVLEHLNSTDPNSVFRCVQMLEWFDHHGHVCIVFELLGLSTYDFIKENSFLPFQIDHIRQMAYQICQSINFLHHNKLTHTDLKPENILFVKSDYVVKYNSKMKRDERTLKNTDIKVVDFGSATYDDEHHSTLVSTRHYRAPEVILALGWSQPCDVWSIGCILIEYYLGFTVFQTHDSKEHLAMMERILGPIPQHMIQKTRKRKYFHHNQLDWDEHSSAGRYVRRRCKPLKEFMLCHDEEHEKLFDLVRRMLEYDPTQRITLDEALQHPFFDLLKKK
Sequence of Cytochrome P450 2C19 (Homo sapiens) (P33261 whole entry, looked up): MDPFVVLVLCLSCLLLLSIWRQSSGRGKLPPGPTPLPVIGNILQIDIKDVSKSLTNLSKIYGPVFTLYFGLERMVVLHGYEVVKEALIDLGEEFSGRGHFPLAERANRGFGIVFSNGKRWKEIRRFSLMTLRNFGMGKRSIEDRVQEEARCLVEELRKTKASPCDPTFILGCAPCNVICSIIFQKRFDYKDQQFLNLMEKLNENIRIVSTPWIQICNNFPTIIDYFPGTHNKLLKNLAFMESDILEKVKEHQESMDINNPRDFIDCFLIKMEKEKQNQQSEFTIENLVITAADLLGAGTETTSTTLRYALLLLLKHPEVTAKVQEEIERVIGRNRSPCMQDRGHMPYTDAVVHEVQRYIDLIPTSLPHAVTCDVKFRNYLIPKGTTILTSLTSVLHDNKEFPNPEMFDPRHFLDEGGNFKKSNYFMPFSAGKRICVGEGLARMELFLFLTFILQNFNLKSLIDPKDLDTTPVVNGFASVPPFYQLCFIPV

Turning to `Cc1cnc(CNc2ncncc2-c2ccc3c(c2)OCO3)cn1`, the Potency in [1] is > 11.4 µM; in experiment [3] it was 2 µM (active); in [6] it was > 46 µM; in experiment [7], > 46 µM; in [10], 1.58 µM (active); in [12] it was 14.1 µM (active). The Potency in experiment [13] was 15.8 µM (active). For the same compound, the activity change, negative = inhibition was -10.4% in experiment [2] and -2.24% in [4]. Also, the activity, negative = inhibition in experiment [5] was 4.5%. In addition, the Potency entry in experiment [8], in [9], in [11] and in [14] was “inactive” in each case. The outcome in experiment [15] was inactive.
Take `Cn1c(=O)c(-c2cc(F)cc(F)c2)nc2cnc(N3CCNCC3)nc21`: the figures for the Potency in experiment [6], in experiment [7] and in experiment [16] were > 9.22 µM, > 46 µM and 3.16 µM (active), respectively. Further, the Potency entry in experiment [8], in [9], in experiment [11], in [12], in [13] and in experiment [17] was “inactive” each time. The Potency entry in experiment [14] is “inactive”. For the same compound, the result in [15] was inactive.
Take `CNc1ccnc(-c2cccc(NS(C)(=O)=O)c2)n1`: the activity change, negative = inhibition in experiment [2] is 13.6%; in [4] it was 18.6%. The activity, negative = inhibition in [5] is -1.8%. For the same compound, the Potency in experiment [6] and in experiment [7] was > 46 µM throughout. Also, the Potency entry in [8], in experiment [9], in [12], in [13], in experiment [17] and in experiment [14] was “inactive” in each case. In experiment [15], the result was inactive.
With `c1cncc(-c2ccc3ncnc(NCCN4CCOCC4)c3c2)c1`, the Potency is > 11.4 µM in [1]; 1 µM (active) in experiment [3]; > 46 µM in [6]; > 46 µM in experiment [7]; 15.8 µM (active) in experiment [12]; 17.8 µM (active) in experiment [13]. The activity change, negative = inhibition in experiment [2] is -1.94%; in experiment [4] it was 26%. Further, the activity, negative = inhibition in [5] is 2.95%. For the same compound, the Potency result in experiment [8], in experiment [9], in experiment [11] and in experiment [14] was “inactive” throughout. Also, the result in experiment [15] was inactive.
In the case of `COCCNc1ccnc(-c2ccccc2C)n1`, the Potency in [1] was > 11.4 µM; in experiment [3], 12.6 µM (active); in experiment [6], > 46 µM; in experiment [7], > 46 µM. Further, the activity change, negative = inhibition in experiment [2] was -9.97%; in [4] it was 3.48%. The activity, negative = inhibition in [5] is 15.6%. Moreover, the Potency entry in experiment [8], in experiment [9], in [12], in experiment [13] and in experiment [14] was “inactive” each time. The result in [15] was inactive.
For the compound `Cc1cnc(CNc2cc(-c3cccc(C#N)c3)ncn2)cn1`, the Potency in experiment [1] is > 11.4 µM; in experiment [3], 15.8 µM (active); in experiment [6], > 46 µM; in [7], > 46 µM; in experiment [12] it was 31.6 µM (active); in experiment [13], 35.5 µM (active). Also, the activity change, negative = inhibition was 8.07% in [2] and 25.8% in [4]. Besides, the activity, negative = inhibition in experiment [5] was 7.04%. The Potency result in [8], in experiment [9], in experiment [11] and in experiment [14] was “inactive” each time. Moreover, in experiment [15], the result was inactive.
As to `COc1cccc(-c2ccc3ncnc(N4CCOCC4)c3c2)c1`, the Potency in experiment [3] is 1 µM (active); in experiment [7], > 46 µM; in [18], 3.98 µM (active); in experiment [12], 1.41 µM (active); in [13], 1.58 µM (active); in experiment [17], 1.12 µM (active). Also, the activity, negative = inhibition in experiment [5] was 8.65%. Besides, the Potency entry in experiment [8], in [11] and in experiment [14] was “inactive” throughout. In addition, the result in [15] was inactive.
